From PubChem BioAssay
A selection: hits, their analogues and other compounds. The true share with any hit is near 2.8%.
PAX8 inh HTS – inhibitors of PAX8-driven TPO luciferase reporter, primary screen, RMG-I cells, single concentration. SteadyGlo, 24 h. inhibition, % at 12.6 µM. actives 1.2% (n = 360,000);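 active = mean replicate inhibition at least 60% with every replicate also reaching 60%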;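 also: luciferase light reporting Pax8 driven TPO promoter activity; plate controls were median of neutral control wells for no effect and mitoxantrone controls for full effect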
Shn3 inh set2 – reduction of Shn3 3'UTR firefly luciferase signal, primary screen, Schnurri-3 inhibitor project, cell-based, Clone20 osteoblasts, set 2; actives 0.52% (n = 360,000); Clone20 osteoblast Shn3 3'UTR firefly luciferase, 24 h; inhibition, % at 12.5 µM; AID 588674, 2011;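 active = mean inhibition of at least 75% with every replicate also reaching 75%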;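 also: 0% = median of neutral control wells and 100% = pilot-screen positive control compound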
HIF-2a inh – HIF-2a reporter inhibitors, primary screen, luminescence, 786-0 RCC cells | 786-0 RCC cells HIF-2a reporter, luciferase luminescence, overnight | inhibition, % at 18.8 µM | actives 0.72% (n = 360,000) | AID 624352, 2012;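 active = inhibition of the luminescence signal of 40% or more relative to plate controls, in a single-dose primary screen at 18.75 µM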
EBV LMP1 NFkB – EBV LMP1-driven NF-kappaB luciferase reporter inhibitors, primary screen, cell-based, luminescence, single point | LMP1-induced NF-kappaB luciferase reporter cells | inhibition, % at 12.5 µM | actives 0.69% (n = 350,000); in the data active = inhibition above about 41%;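 also: 0% = neutral control wells and 100% = reference inhibitor control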
Peg3 prom inh-1 – Peg3 promoter-driven luciferase inhibitors, primary screen, cell-based, HeLa, luciferase luminescence; inhibition, % at 20 µM; AID 588405, 2011; actives 1.7% (n = 360,000); HeLa PEG-Prom luciferase reporter, overnight;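 active = inhibition of at least 50% at 20 µM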
TRPM1 prom inh – inhibitors of MITF-dependent TRPM1 promoter reporter, primary screen, cell-based, SK-MEL-5, single point, luciferase. inhibition, % at 12.5 µM. AID 488899, 2010. actives 0.83% (n = 330,000). SK-MEL-5 TRPM1 promoter luciferase, 24 h;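 active = mean inhibition across replicates of 60% or more, whatever share of single replicates reaches that level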
Peg3 prom inh-2 – Peg3 promoter reporter inhibitors, retest, confirmation, cell-based, HeLa, luciferase reporter, single concentration. shares compounds with Peg3 prom inh-1. HeLa PEG-Prom luciferase reporter, luminescence, overnight. inhibition, % at 20 µM. actives 84% (n = 1,300);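 active = at 20 µM dose, 40% or more inhibition averaged across four replicates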
Active calls of the source: *; ? = inconclusive; . = no result given; ! = repeats disagree.

SMILES	PAX8 inh HTS	Shn3 inh set2	HIF-2a inh	EBV LMP1 NFkB	Peg3 prom inh-1	TRPM1 prom inh	Peg3 prom inh-2
OCCCn1c(C2CCCN2c2nc(-c3ccc(F)cc3)cs2)nc2cc(Cl)c(N3CCCCC3)cc21 (stereo not given)	3	21	13	-6	56*	18	21
CCOc1ccc2nc(NC(=O)c3cccc(-c4cc5ccccc5oc4=O)c3)sc2c1	-53	12	-53	-2	89*	37	-9
CC(=O)Nc1ccc(S(=O)(=O)N(Cc2ccco2)Cc2cc3ccccc3[nH]c2=O)cc1	25	0	-4	-6	60*	4	55*
C[C@@H]1CN([C@@H](C)CO)C(=O)Cc2cc(NS(C)(=O)=O)ccc2O[C@@H]1CN(C)S(=O)(=O)c1cccs1	-14	.	.	.	.	.	.
CN(C)C(=O)c1cccc(-c2ccc3c(c2)[C@H]2[C@H](CCN2C(=O)C2CCOCC2)[C@@H](CO)N3)c1	7	.	.	.	.	.	.
COc1ccc(N/C(N)=N/c2nc(C)cc(C)n2)cc1	6	14	-8	6	5	.	.
CN(C)c1ccc(/C=C(\C#N)c2ccccn2)cc1	26	45	31	60*	78*	68*	49*
CC(C)(C)c1ccc(CN2N=Nc3ccccc3S2(=O)=O)cc1	9	14	3	-5	94*	1	55*
COc1cccc(/C=N/Nc2ccc(C(=O)O)cc2)c1O	108*	92*	95*	83*	101*	105*	94*
COc1ccc2c3c([nH]c2c1)[C@H](CO)N(CC1CC1)CC31CN(S(=O)(=O)c2cccc(F)c2)C1	8	.	.	.	.	.	.
CN(C)C(=O)c1cccc(-c2ccc(C3[C@H]4CNC[C@@H]3N4Cc3cc(-c4ccccc4)on3)cc2)c1 (stereo not given in full)	7	.	.	.	.	.	.
COc1ccc(C2c3ccc4ccccc4c3Oc3ncn(CCCO)c(=N)c32)cc1OC (stereo not given)	5	27	9	-29	32	-13	.
CCCN(CC(=O)Nc1cc(Cl)cc(Cl)c1)CC(=O)Nc1ccc(F)c(F)c1F	29	10	-9	-6	87*	-21	91*
CC(=C\C(=O)O)/C(=C/c1ccco1)C(=O)O	1	-3	16	-6	4	-1	.
O=C(CCN1C(=O)/C(=C/c2cccs2)SC1=S)N1CCCCC1	69*	9	-24	6	112*	7	92*
O=C(OCc1ccc(Br)cc1)c1cc([N+](=O)[O-])ccc1N1CCOCC1	21	-30	12	16	0	.	.
COc1ccc(CCN=Cc2c(C)[nH]n(-c3ccc([N+](=O)[O-])cc3)c2=O)cc1OC	3	6	16	-1	0	12	.
O=C(CC(F)(F)F)N1C[C@@H]2[C@H](c3ccccc31)[C@@H](CO)N2CC1CCCCC1	38	.	.	.	.	.	.
N/C(=N\OC(=O)Cc1cccc2ccccc12)c1ccccn1	-208	-67	-204	-33	-172	-79	.
S=C1c2ccccc2CN1c1ccccc1	-71	-30	-146	-10	-125	-37	.
Cc1ccc(-c2nc3ncccc3o2)cc1NC(=O)Cc1ccc(Cl)cc1	.	-3	-2	0	51*	-9	25
C[C@H](O)C#Cc1ccc([C@H]2[C@H](CO)N3CCCCN(C(=O)Nc4ccccc4)C[C@@H]23)cc1	19	.	.	.	.	.	.
O=C(NC(c1ccc(F)cc1)c1ccc2ccccc2n1)C1CCN(Cc2cccc(C(F)(F)F)c2)CC1 (stereo not given)	54	58	-52	.	78*	.	85*
Cc1ccc(S(=O)(=O)Nc2ccc3c(c2)C(=O)N([C@H](C)CO)C[C@H](C)[C@H](CN(C)C)OCCCC[C@@H](C)O3)cc1	-17	.	.	.	.	.	.
CC(=O)Nc1cccc(-c2ccnc3c2CC(C)(C(=O)Nc2cccc(C(F)(F)F)c2)O3)c1 (stereo not given)	12	23	21	.	52*	.	62*
SMILES	PAX8 inh HTS	Shn3 inh set2	HIF-2a inh	EBV LMP1 NFkB	Peg3 prom inh-1	TRPM1 prom inh	Peg3 prom inh-2
CCCCCCCCNCCS(=O)(=O)NCc1ccc(OC)cc1	5	-27	-10	1	56*	-4	68*
Cc1ccc(-c2nc(-c3ccccn3)no2)cc1Cl	81*	70	77*	68*	93*	83*	72*
O=C(CN1CCN(Cc2ccccc2Cl)CC1)N=Nc1c(O)[nH]c2ccccc12	12	9	29	-3	54*	3	48*
Nn1cnnc1SCC(=O)Nc1ccc(C2CCCCC2)cc1	.	-24	-117	-1	-194	-25	.
CCOc1ccc(/C=N/NC(=O)c2nnn(-c3nonc3N)c2COc2ccc(F)cc2)cc1	-15	17	15	7	54*	-3	25
Cc1csc(NC(=O)c2ccc(N3CCCC3=O)cc2)n1	51	39	33	69*	64*	43	46*
CC(=O)Nc1ccc(Nc2nc(C)c([N+](=O)[O-])c(Nc3ccccc3)n2)cc1	26	49	28	32	64*	43	56*
CS(=O)(=O)N1[C@H](C#N)[C@@H](c2ccc(C#CC3CCCCC3)cc2)[C@@H]1CO	0	.	.	.	.	.	.
Fc1ccc([C@@H]2CCNC[C@H]2COc2ccc3c(c2)OCO3)cc1	-22	8	-13	-11	66*	?	62*
CCOC(=O)/C(=C\c1ccccc1)C(=O)CCN1CCOCC1	.	21	10	1	97*	84*	86*
C/C(=N\NC(=O)c1cc(C2CC2)nc2ccccc12)c1ccc(O)cc1O	34	69	8	18	56*	58	65*
O=C1OCCC1Sc1nnc(-c2ccc(Cl)cc2Cl)o1 (stereo not given)	53	28	76*	50*	71*	40	63*
CN(C)c1ccc(C=c2c3ccccc3n3c2cc(-c2ccccc2)[n+]3C)cc1	95*	?	90*	39	104*	95*	98*
Cc1ccccc1-c1nc(CN2CCC(C(=O)NC3CCN(Cc4ccccc4)CC3)CC2)c(C)o1	14	33	2	-31	56*	30	-7
Cc1cccc(NC(=O)c2oc3ccc(S(=O)(=O)N4CCOCC4)cc3c2C)c1C	.	11	1	16	54*	8	56*
